Data taken from PubChem BioAssay AID1259336 (Sattelle Laboratory, UCL Respiratory, Division of Medicine, …, 2017).

Experiment: C. elegans growth inhibition, whole organism, log2 fold change (AID 1259336);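 also: growth scored by imaging after five days at 20 °C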
Settings: anthelmintic screen, active compounds read low; in the data active = log2 fold change growth below about -1.8; inactive = the rest

log2 fold change growth, inactive:
CS(=O)(=O)N1CCC(Cn2nc(Cc3cccc4ccccc34)c3c(N)ncnc32)CC1 -0.695
Cc1noc(C)c1C(=O)N1CCC[C@H](c2[nH]c3c(C)cccc3c2-c2ccncc2)C1 -0.149
CC(C)(C)OC(=O)N1CCN(c2cc(-c3ccc(Oc4ccccc4)cc3)[nH]n2)CC1 -0.56
c1ccc2c(c1)CN(CC1CC1)CC1(CCN(Cc3c[nH]c4cnccc34)CC1)O2 0.264
O=C(NC1CC1)c1ccc(N2CCOc3ccc(Cl)cc32)s1 -0.614
O=C1COCc2ccc(Br)cc2N1Cc1ccc(C(F)(F)F)cc1 -0.402
Nc1ncc(Br)cc1-c1nc2ncc(Cl)cc2[nH]1 0.329
Cc1ccc(NC(=O)C[C@H]2COc3ccccc3O2)cc1Cl -0.476
NCCN(C(=O)c1ccc(Cl)cc1Cl)c1ccc(OCc2ccc(Cl)cc2)cc1 -0.0401
O=C(C1CCCCC1)N1CC(=O)N2CCc3ccccc3[C@@H]2C1 0.303
Clc1cccc([C@H](c2ccc(CN3CCNCC3)cc2)n2ccnc2)c1 -0.356
CC(=O)N(CCN(C(=O)c1ccc(F)cc1)c1ccccc1)c1ccccc1 0.382
CCCCS(=O)(=O)Nc1ccc2cnn(C)c2c1 0.414
Nc1ncnc2c1ncn2C[C@@H](O)[C@@H](O)C(=O)O -0.0899
c1csc(-c2cnc3sc(NCC4CCOCC4)nn23)c1 -0.257
